Like-named read-outs stand apart in the source and are kept apart here.
Experiments:
TAOK2 = conditions: concentration: 1 μM, replicates: in singlicate; n = 1
TAOK3 = conditions: concentration: 1 μM, replicates: in singlicate; n = 1
TBK1 = conditions: concentration: 1 μM, replicates: in singlicate; n = 1
TEC = conditions: concentration: 1 μM, replicates: in singlicate; n = 1
TESK1 = conditions: concentration: 1 μM, replicates: in singlicate; n = 1
TGFBR1 = conditions: n = 1
TGFBR2 = conditions: concentration: 1 μM, replicates: in singlicate; n = 1
TIE1 = conditions: concentration: 1 μM, replicates: in singlicate; n = 1
TIE2 = tested on: T1, TIE2; conditions: concentration: 1 μM, replicates: in singlicate; n = 1
T1 construct: gene TEK

TLK1 = conditions: concentration: 1 μM, replicates: in singlicate; n = 1
TLK2 = conditions: concentration: 1 μM, replicates: in singlicate; n = 1
TNIK = conditions: concentration: 1 μM, replicates: in singlicate; n = 1
TNK1 = conditions: concentration: 1 μM, replicates: in singlicate; n = 1
TNK2 = conditions: concentration: 1 μM, replicates: in singlicate; n = 1
TNNI3K = conditions: concentration: 1 μM, replicates: in singlicate; n = 1
TRKA = tested on: T2, TRKA; conditions: concentration: 1 μM, replicates: in singlicate; n = 1
T2 construct: gene NTRK1

TRKB = conditions: concentration: 1 μM, replicates: in singlicate; n = 1
TRKC = tested on: T3, TRKC; conditions: concentration: 1 μM, replicates: in singlicate; n = 1
T3 construct: gene NTRK3

TRPM6 = conditions: concentration: 1 μM, replicates: in singlicate; n = 1
TSSK1B = conditions: concentration: 1 μM, replicates: in singlicate; n = 1
[1] = concentration: 1 μM, replicates: in singlicate
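Also: KINOMEscan kinase panel screen.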

## O=C(c1ccc(-c2cc(-c3c[nH]nc3-c3ccccn3)ccn2)cc1)N1CCOCC1 [GW812171]
TAOK2
  %Inh: 33%
TAOK3
  %Inh: 2%
TBK1
  %Inh: 31%
TEC
  %Inh: 16%
TESK1
  %Inh: 11%
TGFBR1; 1 µM
  %Inh: 90.7%
TGFBR2
  %Inh: 11%
TIE1
  %Inh: 0%
TIE2
  %Inh: 1%
TLK1
  %Inh: 0%
TLK2
  %Inh: 13%
TNIK
  %Inh: 30%
TNK1
  %Inh: 0%
TNK2
  %Inh: 0%
TNNI3K
  %Inh: 0%
TRKA
  %Inh: 0%
TRKB
  %Inh: 0%
TRKC
  %Inh: 0%
TRPM6
  %Inh: 17%
TSSK1B
  %Inh: 0%

## CN1c2ccc(CNc3ccc(F)cc3)cc2-c2c(cnn2C)S1(=O)=O
TAOK2
  %Inh: 23%
TAOK3
  %Inh: 0%
TBK1
  %Inh: 0%
TEC
  %Inh: 0%
TESK1
  %Inh: 0%
TGFBR1; [1]
  %Inh: 0%
TGFBR2
  %Inh: 0%
TIE1
  %Inh: 0%
TIE2
  %Inh: 0%
TLK1
  %Inh: 16%
TLK2
  %Inh: 0%
TNIK
  %Inh: 9%
TNK1
  %Inh: 12%
TNK2
  %Inh: 0%
TNNI3K
  %Inh: 0%
TRKA
  %Inh: 0%
TRKB
  %Inh: 0%
TRKC
  %Inh: 0%
TRPM6
  %Inh: 0%
TSSK1B
  %Inh: 0%

## Fc1ccc(-c2nn3c(OCC(F)(F)F)cccc3c2-c2ccncc2)cc1 [GW514784]
TAOK2
  %Inh: 0%
TAOK3
  %Inh: 0%
TBK1
  %Inh: 0%
TEC
  %Inh: 0%
TESK1
  %Inh: 13%
TGFBR1; [1]
  %Inh: 39%
TGFBR2
  %Inh: 55%
TIE1
  %Inh: 0%
TIE2
  %Inh: 0%
TLK1
  %Inh: 0%
TLK2
  %Inh: 0%
TNIK
  %Inh: 29%
TNK1
  %Inh: 0%
TNK2
  %Inh: 18%
TNNI3K
  %Inh: 0%
TRKA
  %Inh: 15%
TRKB
  %Inh: 37%
TRKC
  %Inh: 25%
TRPM6
  %Inh: 0%
TSSK1B
  %Inh: 0%

## Cn1ccc2ncnc(Oc3ccc(NC(=O)Nc4ccncc4)c(Cl)c3)c21
TAOK2
  %Inh: 0%
TAOK3
  %Inh: 0%
TBK1
  %Inh: 22%
TEC
  %Inh: 0%
TESK1
  %Inh: 0%
TGFBR1; [1]
  %Inh: 10%
TGFBR2
  %Inh: 0%
TIE1
  %Inh: 0%
TIE2
  %Inh: 5%
TLK1
  %Inh: 0%
TLK2
  %Inh: 0%
TNIK
  %Inh: 0%
TNK1
  %Inh: 0%
TNK2
  %Inh: 0%
TNNI3K
  %Inh: 0%
TRKA
  %Inh: 0%
TRKB
  %Inh: 0%
TRKC
  %Inh: 0%
TRPM6
  %Inh: 0%
TSSK1B
  %Inh: 0%

## Cc1nnc(-c2ccc3ncc(-c4ccc(S(C)=O)cc4)n3c2)o1 (stereo not drawn)
TAOK2
  %Inh: 0%
TAOK3
  %Inh: 0%
TBK1
  %Inh: 15%
TEC
  %Inh: 7%
TESK1
  %Inh: 0%
TGFBR1; [1]
  %Inh: 9%
TGFBR2
  %Inh: 0%
TIE1
  %Inh: 5%
TIE2
  %Inh: 6%
TLK1
  %Inh: 23%
TLK2
  %Inh: 0%
TNIK
  %Inh: 0%
TNK1
  %Inh: 0%
TNK2
  %Inh: 0%
TNNI3K
  %Inh: 1%
TRKA
  %Inh: 0%
TRKB
  %Inh: 0%
TRKC
  %Inh: 36%
TRPM6
  %Inh: 6%
TSSK1B
  %Inh: 0%

## CN1c2ccc(NCc3ccc(F)cc3)cc2-c2c(cnn2C)S1(=O)=O
TAOK2
  %Inh: 26%
TAOK3
  %Inh: 0%
TBK1
  %Inh: 0%
TEC
  %Inh: 0%
TESK1
  %Inh: 14%
TGFBR1; [1]
  %Inh: 2%
TGFBR2
  %Inh: 16%
TIE1
  %Inh: 8%
TIE2
  %Inh: 0%
TLK1
  %Inh: 13%
TLK2
  %Inh: 0%
TNIK
  %Inh: 38%
TNK1
  %Inh: 35%
TNK2
  %Inh: 0%
TNNI3K
  %Inh: 2%
TRKA
  %Inh: 0%
TRKB
  %Inh: 0%
TRKC
  %Inh: 2%
TRPM6
  %Inh: 0%
TSSK1B
  %Inh: 0%

## COc1ccc(COc2cc(-n3cnc4ccccc43)sc2C(N)=O)cc1 [GSK1024304]
TAOK2
  %Inh: 0%
TAOK3
  %Inh: 0%
TBK1
  %Inh: 0%
TEC
  %Inh: 12%
TESK1
  %Inh: 20%
TGFBR1; [1]
  %Inh: 0%
TGFBR2
  %Inh: 0%
TIE1
  %Inh: 11%
TIE2
  %Inh: 0%
TLK1
  %Inh: 0%
TLK2
  %Inh: 0%
TNIK
  %Inh: 51%
TNK1
  %Inh: 8%
TNK2
  %Inh: 3%
TNNI3K
  %Inh: 0%
TRKA
  %Inh: 0%
TRKB
  %Inh: 0%
TRKC
  %Inh: 19%
TRPM6
  %Inh: 4%
TSSK1B
  %Inh: 0%

## COc1ccc(S(=O)(=O)NC2CCN(c3cc(C)nc(Nc4cccc(C#N)c4)n3)CC2)cc1.O=C(O)C(F)(F)F [GSK1653539]
TAOK2
  %Inh: 0%
TAOK3
  %Inh: 0%
TBK1
  %Inh: 11%
TEC
  %Inh: 10%
TESK1
  %Inh: 5%
TGFBR1; [1]
  %Inh: 0%
TGFBR2
  %Inh: 0%
TIE1
  %Inh: 0%
TIE2
  %Inh: 0%
TLK1
  %Inh: 8%
TLK2
  %Inh: 0%
TNIK
  %Inh: 0%
TNK1
  %Inh: 0%
TNK2
  %Inh: 8%
TNNI3K
  %Inh: 0%
TRKA
  %Inh: 7%
TRKB
  %Inh: 0%
TRKC
  %Inh: 0%
TRPM6
  %Inh: 0%
TSSK1B
  %Inh: 0%

## O=c1cc(N2CCOCC2)nc2n(Cc3cccc4ccccc34)ccn12 [GSK2333389]
TAOK2
  %Inh: 0%
TAOK3
  %Inh: 0%
TBK1
  %Inh: 0%
TEC
  %Inh: 0%
TESK1
  %Inh: 0%
TGFBR1; [1]
  %Inh: 17%
TGFBR2
  %Inh: 1%
TIE1
  %Inh: 11%
TIE2
  %Inh: 0%
TLK1
  %Inh: 0%
TLK2
  %Inh: 0%
TNIK
  %Inh: 0%
TNK1
  %Inh: 0%
TNK2
  %Inh: 6%
TNNI3K
  %Inh: 0%
TRKA
  %Inh: 0%
TRKB
  %Inh: 0%
TRKC
  %Inh: 19%
TRPM6
  %Inh: 2%
TSSK1B
  %Inh: 13%

Source: paper PMC5540273 (PLoS ONE, 2017)
